In article PMC7862700, “An all-to-all approach to the identification of sequence-specific readers for epigenetic DNA modifications on cytosine”:

What was measured:
Assay in all cases: DAPPL (digital affinity profiling via proximity ligation, sequencing); 10 mM Tris-HCl pH 7.5, 50 mM NaCl, 1 mM DTT, 4% glycerol, room temperature, 30 min; GST-TFs on glutathione beads, 16-mer random dsDNA library, 0.1% formaldehyde crosslink after washing; high values mean tight binding
FEV = biological target: T1, FEV (Homo sapiens, UniProt Q99581 1-238); settings: protein: recombinant; tags: N-terminal GST; dsDNA, one strand shown
T1 sequence: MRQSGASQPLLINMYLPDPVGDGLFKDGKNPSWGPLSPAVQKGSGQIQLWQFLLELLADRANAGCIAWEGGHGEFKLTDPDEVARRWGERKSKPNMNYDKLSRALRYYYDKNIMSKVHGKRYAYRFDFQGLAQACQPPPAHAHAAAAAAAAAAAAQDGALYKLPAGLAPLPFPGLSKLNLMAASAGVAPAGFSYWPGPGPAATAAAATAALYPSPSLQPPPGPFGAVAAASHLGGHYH
Procedure, shortened: (§1)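 Human transcription factors were made in yeast as GST fusions, captured on glutathione beads and barcoded with DNA. With a tag-only sample included, the pool was incubated with 200 nmole of a random double-stranded 16-mer DNA library in Tris/NaCl/DTT/glycerol buffer at room temperature for 30 min, then crosslinked with 0.1% formaldehyde after washing, ligated by proximity, amplified and sequenced. For binding signal, each hexamer's read frequency for a factor is divided by its frequency for the tag-only sample.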

ETV5 = ETV5 (Homo sapiens, UniProt P41161 1-510); settings: protein: recombinant; tags: N-terminal GST; dsDNA, one strand shown
ETV5, sequence (P41161 whole entry): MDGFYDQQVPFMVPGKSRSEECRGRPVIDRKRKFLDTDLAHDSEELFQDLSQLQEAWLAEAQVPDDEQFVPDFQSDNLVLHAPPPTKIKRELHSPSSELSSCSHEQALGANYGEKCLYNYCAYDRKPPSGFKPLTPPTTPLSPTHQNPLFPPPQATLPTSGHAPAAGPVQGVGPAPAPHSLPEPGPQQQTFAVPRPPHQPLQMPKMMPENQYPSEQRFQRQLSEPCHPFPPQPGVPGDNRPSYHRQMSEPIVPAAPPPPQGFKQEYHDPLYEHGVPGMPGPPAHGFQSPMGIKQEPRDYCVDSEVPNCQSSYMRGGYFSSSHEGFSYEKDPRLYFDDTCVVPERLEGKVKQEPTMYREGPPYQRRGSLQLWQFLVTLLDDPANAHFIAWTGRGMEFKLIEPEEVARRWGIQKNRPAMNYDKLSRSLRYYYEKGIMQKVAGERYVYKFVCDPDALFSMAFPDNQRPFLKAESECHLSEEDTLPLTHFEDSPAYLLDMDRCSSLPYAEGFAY
Procedure, shortened: as §1

HSF1 = HSF1 (Homo sapiens, UniProt Q00613 1-529); settings: protein: recombinant; tags: N-terminal GST; chain copies: 3; dsDNA, one strand shown
HSF1, sequence (Q00613 whole entry): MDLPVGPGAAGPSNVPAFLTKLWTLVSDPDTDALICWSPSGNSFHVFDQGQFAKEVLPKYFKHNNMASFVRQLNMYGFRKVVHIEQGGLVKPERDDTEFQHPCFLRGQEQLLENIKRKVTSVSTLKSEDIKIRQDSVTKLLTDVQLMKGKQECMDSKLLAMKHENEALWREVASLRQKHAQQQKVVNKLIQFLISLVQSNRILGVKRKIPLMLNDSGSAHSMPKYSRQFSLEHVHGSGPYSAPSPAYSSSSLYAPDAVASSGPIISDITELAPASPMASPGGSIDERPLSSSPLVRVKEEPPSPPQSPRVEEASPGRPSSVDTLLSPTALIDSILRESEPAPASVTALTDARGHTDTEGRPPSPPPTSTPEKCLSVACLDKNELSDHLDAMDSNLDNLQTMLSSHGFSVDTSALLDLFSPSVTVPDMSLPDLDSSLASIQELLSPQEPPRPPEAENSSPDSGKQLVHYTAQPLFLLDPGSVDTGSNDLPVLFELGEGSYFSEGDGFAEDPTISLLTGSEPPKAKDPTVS
Procedure, shortened: as §1

SPIC = biological target: T2, SPIC (Homo sapiens, UniProt Q8N5J4 1-248); settings: protein: recombinant; tags: N-terminal GST; dsDNA, one strand shown
T2 sequence: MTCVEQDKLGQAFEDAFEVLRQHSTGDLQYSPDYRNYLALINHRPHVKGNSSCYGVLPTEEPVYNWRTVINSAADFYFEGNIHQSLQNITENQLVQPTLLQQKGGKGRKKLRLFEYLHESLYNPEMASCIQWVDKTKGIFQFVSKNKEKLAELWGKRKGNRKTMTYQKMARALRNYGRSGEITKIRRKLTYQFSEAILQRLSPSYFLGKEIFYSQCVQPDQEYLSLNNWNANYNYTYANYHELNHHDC
Procedure, shortened: as §1

ELF4 = ELF4 (Homo sapiens, UniProt Q99607 1-663); settings: protein: recombinant; tags: N-terminal GST; dsDNA, one strand shown
ELF4, sequence (Q99607 whole entry): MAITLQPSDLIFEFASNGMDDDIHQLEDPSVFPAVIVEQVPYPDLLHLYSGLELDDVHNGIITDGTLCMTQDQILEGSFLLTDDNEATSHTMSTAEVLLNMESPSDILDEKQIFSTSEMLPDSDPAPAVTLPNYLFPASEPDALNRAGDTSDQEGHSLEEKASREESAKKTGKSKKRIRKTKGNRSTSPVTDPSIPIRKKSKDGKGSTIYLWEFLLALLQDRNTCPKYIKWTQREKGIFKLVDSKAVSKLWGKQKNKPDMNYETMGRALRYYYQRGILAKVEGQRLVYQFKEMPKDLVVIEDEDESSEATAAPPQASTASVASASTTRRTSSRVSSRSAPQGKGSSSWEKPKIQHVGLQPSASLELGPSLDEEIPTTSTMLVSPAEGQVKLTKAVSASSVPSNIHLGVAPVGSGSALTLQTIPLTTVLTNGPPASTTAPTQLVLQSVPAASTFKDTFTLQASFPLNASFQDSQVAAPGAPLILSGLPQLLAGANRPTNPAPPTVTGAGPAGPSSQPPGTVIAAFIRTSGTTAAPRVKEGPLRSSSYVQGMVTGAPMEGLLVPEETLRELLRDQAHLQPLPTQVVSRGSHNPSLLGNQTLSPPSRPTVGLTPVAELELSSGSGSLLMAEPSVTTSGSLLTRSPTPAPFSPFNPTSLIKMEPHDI
Procedure, shortened: as §1

ELK4 = biological target: T3, ELK4 (Homo sapiens, UniProt P28324-2 1-405); settings: protein: recombinant; tags: N-terminal GST; dsDNA, one strand shown
T3 sequence: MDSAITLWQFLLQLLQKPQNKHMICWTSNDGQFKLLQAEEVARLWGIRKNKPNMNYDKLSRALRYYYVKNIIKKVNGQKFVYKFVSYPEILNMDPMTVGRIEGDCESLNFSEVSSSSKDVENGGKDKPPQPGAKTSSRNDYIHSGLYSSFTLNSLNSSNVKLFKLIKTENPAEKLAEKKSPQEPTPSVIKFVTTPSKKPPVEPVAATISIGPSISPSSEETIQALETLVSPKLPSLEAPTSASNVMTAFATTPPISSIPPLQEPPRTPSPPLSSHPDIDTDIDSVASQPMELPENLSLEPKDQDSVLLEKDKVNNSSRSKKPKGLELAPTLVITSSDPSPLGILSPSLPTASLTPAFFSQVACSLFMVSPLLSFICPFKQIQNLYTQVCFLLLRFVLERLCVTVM
Procedure, shortened: as §1

ETV2 = biological target: T4, ETV2 (Homo sapiens, UniProt O00321 1-342); settings: protein: recombinant; tags: N-terminal GST; dsDNA, one strand shown
T4 sequence: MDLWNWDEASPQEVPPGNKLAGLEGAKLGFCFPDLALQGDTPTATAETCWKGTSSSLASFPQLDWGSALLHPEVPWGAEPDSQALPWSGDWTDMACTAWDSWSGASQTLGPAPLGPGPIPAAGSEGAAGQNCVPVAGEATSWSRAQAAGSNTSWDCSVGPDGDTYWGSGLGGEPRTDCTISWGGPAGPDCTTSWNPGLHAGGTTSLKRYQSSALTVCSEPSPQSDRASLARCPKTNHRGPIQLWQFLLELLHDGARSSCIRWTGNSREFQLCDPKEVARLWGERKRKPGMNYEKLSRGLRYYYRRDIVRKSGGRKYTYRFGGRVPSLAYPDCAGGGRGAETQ
Procedure, shortened: as §1

ELF3 = biological target: T5, ELF3 (Homo sapiens, UniProt P78545 1-371); settings: protein: recombinant; tags: N-terminal GST; dsDNA, one strand shown
T5 sequence: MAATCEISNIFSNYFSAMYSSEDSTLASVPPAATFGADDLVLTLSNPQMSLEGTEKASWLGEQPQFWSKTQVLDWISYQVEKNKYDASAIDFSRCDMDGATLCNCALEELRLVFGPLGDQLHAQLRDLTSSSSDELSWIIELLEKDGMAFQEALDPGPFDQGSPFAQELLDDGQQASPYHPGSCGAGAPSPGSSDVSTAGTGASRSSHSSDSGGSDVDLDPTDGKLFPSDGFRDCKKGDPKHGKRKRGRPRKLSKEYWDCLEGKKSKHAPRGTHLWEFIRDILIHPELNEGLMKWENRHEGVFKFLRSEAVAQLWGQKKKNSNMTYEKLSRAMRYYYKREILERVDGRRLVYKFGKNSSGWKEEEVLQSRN
Procedure, shortened: as §1

CRX = CRX (Homo sapiens, UniProt O43186 1-299); settings: protein: recombinant; tags: N-terminal GST; dsDNA, one strand shown
CRX, sequence (O43186 whole entry): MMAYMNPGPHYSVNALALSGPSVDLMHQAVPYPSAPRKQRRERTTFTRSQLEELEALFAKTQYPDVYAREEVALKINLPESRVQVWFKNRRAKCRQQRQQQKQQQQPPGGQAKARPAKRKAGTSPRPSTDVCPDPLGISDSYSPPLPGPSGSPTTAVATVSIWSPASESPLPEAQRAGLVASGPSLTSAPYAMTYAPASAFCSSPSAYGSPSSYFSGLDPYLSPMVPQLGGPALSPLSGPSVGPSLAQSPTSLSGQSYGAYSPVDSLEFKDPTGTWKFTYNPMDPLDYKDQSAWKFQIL
Procedure, shortened: as §1

ETV1 = ETV1 (Homo sapiens, UniProt P50549 1-477); settings: protein: recombinant; tags: N-terminal GST; dsDNA, one strand shown
ETV1, sequence (P50549 whole entry): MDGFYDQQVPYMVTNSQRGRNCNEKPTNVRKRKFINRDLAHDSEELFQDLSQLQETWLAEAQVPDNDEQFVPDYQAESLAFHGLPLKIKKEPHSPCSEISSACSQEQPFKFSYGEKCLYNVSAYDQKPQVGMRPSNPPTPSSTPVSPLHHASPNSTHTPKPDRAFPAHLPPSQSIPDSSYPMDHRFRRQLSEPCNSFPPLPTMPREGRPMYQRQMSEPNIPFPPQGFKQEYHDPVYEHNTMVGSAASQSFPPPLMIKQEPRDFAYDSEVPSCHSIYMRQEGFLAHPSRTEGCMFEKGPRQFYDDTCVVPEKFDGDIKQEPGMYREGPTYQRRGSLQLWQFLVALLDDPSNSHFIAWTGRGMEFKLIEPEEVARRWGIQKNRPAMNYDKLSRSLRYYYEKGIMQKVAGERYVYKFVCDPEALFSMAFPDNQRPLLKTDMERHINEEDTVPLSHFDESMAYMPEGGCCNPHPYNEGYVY
Procedure, shortened: as §1

ERF = biological target: T6, ERF (Homo sapiens, UniProt P50548 1-548); settings: protein: recombinant; tags: N-terminal GST; dsDNA, one strand shown
T6 sequence: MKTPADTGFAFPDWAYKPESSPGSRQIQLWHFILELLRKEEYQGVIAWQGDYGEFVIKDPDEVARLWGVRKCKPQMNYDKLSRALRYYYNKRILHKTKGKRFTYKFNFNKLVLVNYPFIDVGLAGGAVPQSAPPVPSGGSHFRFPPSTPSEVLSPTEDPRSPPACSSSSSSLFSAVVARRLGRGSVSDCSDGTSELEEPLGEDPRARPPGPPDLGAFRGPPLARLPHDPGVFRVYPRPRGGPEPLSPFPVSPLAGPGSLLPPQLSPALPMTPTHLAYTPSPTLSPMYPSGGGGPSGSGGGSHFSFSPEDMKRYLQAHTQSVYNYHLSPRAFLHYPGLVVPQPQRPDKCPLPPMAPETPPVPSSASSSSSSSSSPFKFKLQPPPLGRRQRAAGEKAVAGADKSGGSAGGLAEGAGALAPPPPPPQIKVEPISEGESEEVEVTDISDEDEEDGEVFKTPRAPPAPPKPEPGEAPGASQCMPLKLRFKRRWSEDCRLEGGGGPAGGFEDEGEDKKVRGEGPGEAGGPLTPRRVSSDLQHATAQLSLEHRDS
Procedure, shortened: as §1

ETV3L = biological target: T7, ETV3L (Homo sapiens, UniProt Q6ZN32 1-361); settings: protein: recombinant; tags: N-terminal GST; dsDNA, one strand shown
T7 sequence: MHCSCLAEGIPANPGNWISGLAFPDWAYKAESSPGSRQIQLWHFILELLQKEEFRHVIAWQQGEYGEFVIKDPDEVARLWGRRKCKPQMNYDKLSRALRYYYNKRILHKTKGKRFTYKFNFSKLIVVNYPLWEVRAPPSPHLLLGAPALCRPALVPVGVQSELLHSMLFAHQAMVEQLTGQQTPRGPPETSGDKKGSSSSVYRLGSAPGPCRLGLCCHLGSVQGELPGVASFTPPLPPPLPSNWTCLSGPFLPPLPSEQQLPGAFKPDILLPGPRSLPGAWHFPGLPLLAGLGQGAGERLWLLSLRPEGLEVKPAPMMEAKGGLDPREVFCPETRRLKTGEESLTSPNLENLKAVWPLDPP
Procedure, shortened: as §1

ETS2 = biological target: T8, ETS2 (Homo sapiens, UniProt P15036 1-469); settings: protein: recombinant; tags: N-terminal GST; dsDNA, one strand shown
T8 sequence: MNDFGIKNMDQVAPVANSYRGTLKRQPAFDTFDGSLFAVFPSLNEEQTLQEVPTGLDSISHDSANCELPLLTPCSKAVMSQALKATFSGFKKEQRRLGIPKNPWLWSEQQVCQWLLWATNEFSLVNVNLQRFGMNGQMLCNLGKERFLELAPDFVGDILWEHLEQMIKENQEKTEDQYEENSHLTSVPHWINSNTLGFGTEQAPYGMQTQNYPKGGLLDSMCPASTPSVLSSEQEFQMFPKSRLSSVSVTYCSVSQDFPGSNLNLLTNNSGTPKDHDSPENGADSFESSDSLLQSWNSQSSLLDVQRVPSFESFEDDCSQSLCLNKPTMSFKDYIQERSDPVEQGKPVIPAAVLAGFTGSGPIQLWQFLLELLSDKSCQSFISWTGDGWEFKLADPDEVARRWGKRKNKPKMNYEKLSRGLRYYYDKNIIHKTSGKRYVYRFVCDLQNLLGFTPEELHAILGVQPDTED
Procedure, shortened: as §1

SPDEF = biological target: T9, SPDEF (Homo sapiens, UniProt O95238 1-335); settings: protein: recombinant; tags: N-terminal GST; dsDNA, one strand shown
T9 sequence: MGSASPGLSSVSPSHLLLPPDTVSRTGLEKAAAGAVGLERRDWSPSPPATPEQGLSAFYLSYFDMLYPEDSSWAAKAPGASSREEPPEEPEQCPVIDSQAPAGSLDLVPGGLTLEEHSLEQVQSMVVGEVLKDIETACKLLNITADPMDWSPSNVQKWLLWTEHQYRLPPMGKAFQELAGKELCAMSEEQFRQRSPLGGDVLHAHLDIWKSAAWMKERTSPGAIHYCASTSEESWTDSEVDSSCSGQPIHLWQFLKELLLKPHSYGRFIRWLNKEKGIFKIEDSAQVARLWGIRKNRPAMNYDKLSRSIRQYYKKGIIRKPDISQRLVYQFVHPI
Procedure, shortened: as §1

ETV7 = biological target: T10, ETV7 (Homo sapiens, UniProt Q9Y603 1-341); settings: protein: recombinant; tags: N-terminal GST; dsDNA, one strand shown
T10 sequence: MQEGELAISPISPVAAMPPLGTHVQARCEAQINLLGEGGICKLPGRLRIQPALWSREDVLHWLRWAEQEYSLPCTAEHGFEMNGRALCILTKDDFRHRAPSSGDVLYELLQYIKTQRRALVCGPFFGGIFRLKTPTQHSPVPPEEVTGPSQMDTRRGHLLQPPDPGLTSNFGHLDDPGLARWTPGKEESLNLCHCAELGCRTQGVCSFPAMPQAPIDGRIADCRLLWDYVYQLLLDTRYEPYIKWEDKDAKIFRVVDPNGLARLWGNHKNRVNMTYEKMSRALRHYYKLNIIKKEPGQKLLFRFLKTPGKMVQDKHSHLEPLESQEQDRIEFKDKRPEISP
Procedure, shortened: as §1

ELF5 = biological target: T11, ELF5 (Homo sapiens, UniProt Q9UKW6-2 1-255); settings: protein: recombinant; tags: N-terminal GST; dsDNA, one strand shown
T11 sequence: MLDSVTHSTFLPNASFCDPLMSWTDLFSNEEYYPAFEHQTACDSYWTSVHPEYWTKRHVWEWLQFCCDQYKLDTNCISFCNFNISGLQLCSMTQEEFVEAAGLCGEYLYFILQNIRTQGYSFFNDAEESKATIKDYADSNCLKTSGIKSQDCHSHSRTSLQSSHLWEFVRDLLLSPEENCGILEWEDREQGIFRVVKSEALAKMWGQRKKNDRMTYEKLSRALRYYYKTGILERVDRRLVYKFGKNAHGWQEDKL
Procedure, shortened: as §1

ETV3 = biological target: T12, ETV3 (Homo sapiens, UniProt P41162-2 1-143); settings: protein: recombinant; tags: N-terminal GST; dsDNA, one strand shown
T12 sequence: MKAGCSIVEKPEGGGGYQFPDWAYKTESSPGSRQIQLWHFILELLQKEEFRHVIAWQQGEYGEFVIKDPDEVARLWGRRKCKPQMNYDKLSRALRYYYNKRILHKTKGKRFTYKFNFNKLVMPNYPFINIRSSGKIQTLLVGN
Procedure, shortened: as §1

ETV6 = ETV6 (Homo sapiens, UniProt P41212 1-452); settings: protein: recombinant; tags: N-terminal GST; dsDNA, one strand shown
ETV6, sequence (P41212 whole entry): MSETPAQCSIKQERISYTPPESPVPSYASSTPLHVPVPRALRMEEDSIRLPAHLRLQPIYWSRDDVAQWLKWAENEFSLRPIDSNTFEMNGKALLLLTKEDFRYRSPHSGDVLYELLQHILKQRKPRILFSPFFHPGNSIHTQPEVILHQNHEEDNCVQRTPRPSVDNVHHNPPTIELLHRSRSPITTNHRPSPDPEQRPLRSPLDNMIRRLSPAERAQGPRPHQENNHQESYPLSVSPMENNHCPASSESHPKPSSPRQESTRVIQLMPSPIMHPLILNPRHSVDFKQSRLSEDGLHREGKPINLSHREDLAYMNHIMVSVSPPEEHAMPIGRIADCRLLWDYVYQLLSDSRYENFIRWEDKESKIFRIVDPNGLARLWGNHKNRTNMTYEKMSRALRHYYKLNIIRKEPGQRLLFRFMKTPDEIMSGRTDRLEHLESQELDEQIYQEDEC
Procedure, shortened: as §1

**Q.** What does the source list for TGGCAT?
**A.** binding signal (FEV): 1.3 fold enrichment (6-mer frequency, TF over GST control); binding signal (ETV5): 1.13 fold enrichment (6-mer frequency, TF over GST control); binding signal (HSF1): 1.26 fold enrichment (6-mer frequency, TF over GST control); binding signal (SPIC): 1.24 fold enrichment (6-mer frequency, TF over GST control); binding signal (ELF4): 1.18 fold enrichment (6-mer frequency, TF over GST control); binding signal (ELK4): 1.21 fold enrichment (6-mer frequency, TF over GST control); binding signal (ETV2): 1.37 fold enrichment (6-mer frequency, TF over GST control); binding signal (ELF3): 1.24 fold enrichment (6-mer frequency, TF over GST control); binding signal (CRX): 1.21 fold enrichment (6-mer frequency, TF over GST control); binding signal (ETV1): 1.18 fold enrichment (6-mer frequency, TF over GST control); binding signal (ERF): 1.11 fold enrichment (6-mer frequency, TF over GST control); binding signal (ETV3L): 1.1 fold enrichment (6-mer frequency, TF over GST control); binding signal (ETS2): 1.14 fold enrichment (6-mer frequency, TF over GST control); binding signal (SPDEF): 1.09 fold enrichment (6-mer frequency, TF over GST control); binding signal (ETV7): 1.1 fold enrichment (6-mer frequency, TF over GST control); binding signal (ELF5): 1.06 fold enrichment (6-mer frequency, TF over GST control); binding signal (ETV3): 1.23 fold enrichment (6-mer frequency, TF over GST control); binding signal (ETV6): 1.25 fold enrichment (6-mer frequency, TF over GST control)
